Shown are actives, neighbours in structure and some others; about 2.3% of the full set was active somewhere.
M1 antag = blocks human M1 muscarinic receptor. CHO-K1 hM1, Fluo-8 calcium fluorescence, ACh EC80 antagonist. inhibition, % at 3 µM. 360,000 tested, 1.3% active;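 active = percent inhibition above its own plate's cutoff, namely the mean of that plate's compound wells plus 3 SD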;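 note: peak over basal fluorescence ratio during 140 s after agonist addition; 0% = ACh EC80 plus DMSO and 100% = DMSO alone without agonist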
Target sequence (P11229 whole entry, looked up): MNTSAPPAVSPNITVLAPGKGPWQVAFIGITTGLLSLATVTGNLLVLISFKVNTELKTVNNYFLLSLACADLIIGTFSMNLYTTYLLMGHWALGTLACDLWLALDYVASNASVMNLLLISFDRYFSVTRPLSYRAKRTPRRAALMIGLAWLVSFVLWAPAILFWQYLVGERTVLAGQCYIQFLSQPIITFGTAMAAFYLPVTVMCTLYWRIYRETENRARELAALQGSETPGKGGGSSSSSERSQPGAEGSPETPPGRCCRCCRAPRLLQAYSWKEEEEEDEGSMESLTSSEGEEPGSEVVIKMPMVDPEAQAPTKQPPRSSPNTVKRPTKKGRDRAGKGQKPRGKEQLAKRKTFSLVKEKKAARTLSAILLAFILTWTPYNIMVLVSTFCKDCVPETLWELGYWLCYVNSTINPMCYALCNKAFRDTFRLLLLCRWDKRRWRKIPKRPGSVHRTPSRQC
CHRM1 agonist = agonists of human M1 muscarinic receptor; P11229; CHO-K1 hM1, Fluo-8 calcium fluorescence, agonist mode; 0% DMSO, 100% acetylcholine EC100; activation, % at 3 µM; 360,000 tested, 0.33% active; AID 588814;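 active = activation above the run's mean compound activation plus 3 SD, cut at about 16% in these data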;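 note: peak over basal fluorescence ratio within a 140 s kinetic read after compound addition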
CHRM1 PAM = human CHRM1 positive allosteric modulation; AID 588819; activation, % at 3 µM; CHO-K1 hM1, Fluo-8 calcium fluorescence, ACh EC20; 0% = ACh EC20, 100% = maximal ACh; P11229; 360,000 tested, 0.088% active; in the data active = activation above about 19%, passing the limit was not always enough
CHO-K1 Ca PAM = M1 PAM counterscreen hit in parental CHO-K1 cells. ATP EC20, Fluo-8 calcium fluorescence; 0% at ATP EC20, 100% at ATP max. activation, % at 3 µM. 360,000 tested, 0.02% active. AID 602247;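 active = activation above the run cutoff, the mean activation of all test compounds plus 3 SD, cut at about 40% in these data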;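 note: peak over basal fluorescence ratio in a 140 s read after ATP addition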
CHO-K1 Ca antag = M1 antagonist counterscreen hit in parental CHO-K1 cells; AID 602250; ATP-induced calcium, Fluo-8 fluorescence; 360,000 tested, 0.6% active; inhibition, % at 3 µM;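 active = inhibition above a per-plate cutoff, the plate's mean sample inhibition plus 3 SD, cut at about 24% in these data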;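 note: 0% = DMSO plus EC80 ATP and 100% = DMSO alone without ATP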
M1 ag parental = nonselective activator or artifact in parental CHO-K1 cells; Fluo-8 calcium fluorescence; scaled to maximal ATP response, vehicle zero; activation, % at 3 µM; 360,000 tested, 0.48% active; in the data active = activation above about 15%;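 note: untransfected CHO-K1 host cells lacking M1 receptor as counterscreen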
* marks the source's active call; other numbers are inactive results; nt = no result given.

SMILES | M1 antag | CHRM1 agonist | CHRM1 PAM | CHO-K1 Ca PAM | CHO-K1 Ca antag | M1 ag parental
Nc1c(C(=O)c2ccccc2)sc2nsc(SCCN3CCCC3)c12 | 55* | 11 | -26 | 8 | 10 | 16*
O=C(NCCN1CCOCC1)c1ccc2c(c1)N(Cc1ccccc1)C(=O)c1ccccc1S2 | 10 | -2 | -1 | 13 | 1 | 0
COc1cccc(-n2ccn(CC(=O)NCCc3ccccc3)c(=O)c2=O)c1 | 4 | 0 | 6 | 2 | 14 | 0
O=C1NC(Cc2ccc(O)cc2)c2nc3ccc(F)cc3c(=O)n2-c2cc3ccccc3cc21 (stereo not drawn) | 23* | -1 | -10 | 19 | 9 | 6
CCc1ccc(S(=O)(=O)N2CCN(c3ccccc3OC)CC2)cc1 | -10 | -5 | 4 | -12 | -9 | 0
O=C1COc2ccc(C(=O)CSc3nnc(NCc4ccccc4)s3)cc2N1 | -1 | 1 | -3 | 6 | 4 | 17*
O=S(=O)(c1c(F)cccc1F)C1CCN(S(=O)(=O)c2ccc3c(c2)OCCO3)CC1 | -9 | -3 | 6 | 11 | -20 | 0
O=c1c2cc(N3CCOCC3)ccc2[nH]c(=S)n1CCCN1CCCCCC1 | 23* | -6 | -24 | 11 | -2 | 0
Cc1ccc(NC(=O)CSc2ccc3nnc(CCNC(=O)c4ccccc4)n3n2)c(C)c1 | -10 | -10 | 3 | 17 | -8 | 0
COc1ccc(Cc2nnc3n2N=C(c2cc4ccccc4o2)CS3)cc1OC | -5 | -1 | 10 | 12 | -3 | 0
CCOc1ccc(N(CC(=O)Nc2ccccc2OC)S(=O)(=O)c2ccccc2)cc1 | -6 | 8 | 11 | 11 | 3 | 18*
CC1=CC2=NC(=O)/C(=C/c3coc4ccc(Cl)cc4c3=O)C(=N)N2O1 | 31 | 29* | -10 | -11 | 27* | 56*
Cc1ccccc1C(=O)NNC(=O)c1cccc(Br)c1 | -24 | -2 | 11 | 8 | -5 | 1
Clc1ccc(OCCCN2CCCC2)cc1Cl | 38* | -6 | -21 | 0 | 15 | 8
CCCCNC(=O)C1(C)CCC(=O)N1CCOC (stereo not drawn) | 0 | 2 | 7 | -8 | 33* | 0
COc1ccccc1N/C(N)=N/c1nc(C)cc(C)n1 | -10 | -5 | 1 | 24 | -10 | 2
CCN(CC)c1ccc(C2C(C(=O)OC)=C(C)NC(C)=C2C(=O)OC)cc1 | 37* | -7 | -26 | -4 | 4 | 0
CCOc1ccc(/C=C/C(=O)c2ccccc2)cc1 | -8 | -4 | 8 | 7 | -22 | 0
CC(=O)Oc1cccc(N2C(=O)c3ccc(C(=O)O)cc3C2=O)c1 | 4 | -1 | 4 | 13 | -5 | 0
CC(=O)Nc1cccc(-c2csc(C(C)(NC(C)=O)c3ccccc3)n2)c1 (stereo not drawn) | 2 | -1 | 2 | 14 | -4 | 1
CN(C(=O)c1cc(S(=O)(=O)N2CCOCC2)cs1)c1ccccc1 | -5 | -3 | 7 | 5 | 1 | 0
COc1ccc2cc(C#N)c(SCC(=O)NNC(=O)Cc3ccccc3)nc2c1 | -1 | -5 | 1 | 15 | -2 | 0
COc1ccccc1C(=O)Nc1ccc(N2CCCCC2)cc1 | -8 | -5 | 4 | 19 | -22 | 1
CN1CCN(c2nc(-c3ccccc3)cc(C(F)(F)F)n2)CC1 | 43* | -4 | -19 | -2 | 7 | 0
CN(Cc1ccccc1)C(=O)CN1CCN(C(c2ccccc2)c2ccccc2)CC1 | 86* | 1 | -20 | 12 | -6 | 1
SMILES | M1 antag | CHRM1 agonist | CHRM1 PAM | CHO-K1 Ca PAM | CHO-K1 Ca antag | M1 ag parental
COCc1ccc(CN2CCCCC2C(=O)Nc2ccc(Oc3ccccc3)nc2)o1 (stereo not drawn) | 47* | -5 | -22 | 14 | -9 | 2
Cc1cc(CN(C)C(=O)c2ccc(OC3CCN(CCc4ccccc4)CC3)cc2)on1 | 16 | -3 | -10 | 14 | -10 | 5
O=C(COC(=O)/C=C/c1ccc(F)cc1)Nc1ccccc1-c1ccccc1 | -12 | -9 | 6 | 17 | 7 | 1
CC(C)(C)c1ccc(OCC(=O)N2CCCCCC2)c(Br)c1 | -3 | -4 | 1 | 2 | 11 | 0
CS(=O)(=O)c1cccc(C(=O)Nc2ccc(S(=O)(=O)N3CCCCC3)cc2)c1 | 1 | -7 | -3 | -16 | -2 | 1
Cc1ccc(NS(=O)(=O)c2ccc3c(c2)n(C)c(=O)n3C)c(C)c1 | -10 | 0 | 7 | 25 | 0 | 18*
CCN(CC)CCN1C(=O)c2ccccc2NC1c1ccccc1F (stereo not drawn) | 89* | -12 | -37 | -1 | -13 | 0
O=C(CC1NCCc2ccccc21)Nc1ccccc1 (stereo not drawn) | 4 | -11 | -1 | 13 | 2 | 1
O=C(Nc1ncccc1O)c1ccc(Cl)c(S(=O)(=O)N2CCCCC2)c1 | 16 | -2 | -6 | -14 | 38* | 0
COc1ccc(C(=O)OCC(=O)c2ccco2)cc1[N+](=O)[O-] | -9 | -2 | 10 | -9 | 15 | -1
O=C(Cc1ccc([N+](=O)[O-])cc1)N1N=C(C2CC2)CC1(O)C(F)(F)F (stereo not drawn) | -4 | -14 | 1 | 1 | -14 | 3
O=S(=O)(c1ccc(Cl)c(S(=O)(=O)N2CCCC2)c1)N1CCCC1 | 38* | -5 | -2 | 8 | -13 | 2
CC12CN3CC(C)(CN(C1)C3c1ccc3c(c1)OCO3)C2O (stereo not drawn) | -15 | 0 | 5 | -28 | 100* | 5
CSCCC(NC(=O)c1ccco1)C(=O)NCC1CCCCC1 (stereo not drawn) | -24 | -1 | 24* | 2 | -18 | 0
COc1cccc(C(CNC(=O)C(c2ccccc2)c2ccccc2)N(C)C)c1 (stereo not drawn) | 55* | -12 | -33 | -14 | -7 | 1
COc1cc(/C=C/C(=O)NC(C)C)ccc1OCc1ccccc1 | -3 | -8 | 6 | 23 | -15 | 2
O=C(c1ccc(OC2CCN(Cc3ccc(F)cc3)CC2)cc1)N1CCCC1 | 1 | -6 | -5 | 6 | -9 | 2
CCOC(=O)c1[nH]c(C)c(C(=O)OCc2ccccc2F)c1C | 17 | -4 | -11 | 1 | -7 | 3
O=C(O)c1cccc(NC(=O)c2cccc(S(=O)(=O)N3CCc4ccccc43)c2)c1 | -1 | -1 | 1 | -13 | 1 | 0
Cc1cc(/C=N/n2cnnc2)c(C)n1-c1ccc(OCc2ccc(F)cc2)cc1 | 46* | -3 | -22 | 2 | 4 | 9
COc1ccc(CCNC(=O)c2ccc(Cl)c(S(=O)(=O)N3CCCC3)c2)cc1 | 5 | 0 | -9 | 0 | -6 | 16*
CCN(CC)S(=O)(=O)c1cccc(NC(=S)NC(=O)/C=C/c2ccc(S(=O)(=O)N3CCOCC3)cc2)c1 | 14 | -5 | -7 | -14 | 27* | 1
